Bioassay records from PubChem BioAssay.
hNpr1 antagonist: blocks ANP-stimulated signaling of human Npr1 receptor; Potency, µM (doses to about 46.3 µM), hits mostly inhibitors; 76,000 tested, 1.6% active; AID 1347048; HEK293 hNpr1 GloSensor cGMP, ANP-stimulated luminescence; P16066; calls by dose curve; also: nearly all actives have a fitted effect of over 60% in size
Target sequence (P16066 whole entry, looked up): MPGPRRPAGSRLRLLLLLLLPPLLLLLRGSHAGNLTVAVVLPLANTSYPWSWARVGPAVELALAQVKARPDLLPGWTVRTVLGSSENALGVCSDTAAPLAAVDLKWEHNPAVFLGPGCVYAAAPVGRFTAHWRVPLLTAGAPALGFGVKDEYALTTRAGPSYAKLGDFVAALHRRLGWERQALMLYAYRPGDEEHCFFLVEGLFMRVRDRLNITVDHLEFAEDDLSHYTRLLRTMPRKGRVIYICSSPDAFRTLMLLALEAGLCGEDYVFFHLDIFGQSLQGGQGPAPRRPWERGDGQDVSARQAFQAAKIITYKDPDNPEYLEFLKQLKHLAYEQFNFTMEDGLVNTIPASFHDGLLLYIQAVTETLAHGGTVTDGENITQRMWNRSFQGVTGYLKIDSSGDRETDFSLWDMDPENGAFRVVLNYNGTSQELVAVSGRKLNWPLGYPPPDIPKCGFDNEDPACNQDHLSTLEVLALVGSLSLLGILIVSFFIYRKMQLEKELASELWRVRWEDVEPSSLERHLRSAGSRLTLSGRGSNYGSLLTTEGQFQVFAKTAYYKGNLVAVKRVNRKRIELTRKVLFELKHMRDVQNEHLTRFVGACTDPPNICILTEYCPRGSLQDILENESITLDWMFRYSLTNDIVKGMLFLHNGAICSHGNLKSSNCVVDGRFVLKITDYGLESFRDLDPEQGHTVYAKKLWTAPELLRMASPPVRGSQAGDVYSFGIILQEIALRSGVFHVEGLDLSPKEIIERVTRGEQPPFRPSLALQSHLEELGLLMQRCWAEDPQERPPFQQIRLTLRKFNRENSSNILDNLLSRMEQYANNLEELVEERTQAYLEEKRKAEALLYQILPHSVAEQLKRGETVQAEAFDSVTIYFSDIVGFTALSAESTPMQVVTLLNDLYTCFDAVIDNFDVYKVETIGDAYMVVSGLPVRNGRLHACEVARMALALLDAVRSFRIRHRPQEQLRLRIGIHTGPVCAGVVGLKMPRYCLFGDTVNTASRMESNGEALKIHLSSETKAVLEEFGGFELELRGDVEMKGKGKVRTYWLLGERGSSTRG
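Compound pre-incubated 30 min at room temperature on GloSensor-loaded HEK293 cells stably carrying hNpr1 and the pGS-40F cGMP biosensor. Stimulation uses hNppA at 0.1 nM final; luminescence is taken at baseline and 20 min post-agonist.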
3T3 cytotox: cytotoxic compounds in NIH 3T3 cells; NIH 3T3 viability, CellTiter-Glo ATP luminescence, 48-72 h; Potency, µM (doses to about 96.7 µM), actives largely listed as inhibitors; 94,000 tested, 4.3% active; AID 1345082; also: nearly all actives have a fitted effect of over 55% in size
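Luminescent ATP readout (CellTiter-Glo, 10 min RT) after 48 or 72 hr compound exposure of NIH 3T3 cells seeded at 400 cells/well in 1536-well format; quantitative HTS.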
Luciferase inh: inhibitors of firefly (Photinus pyralis) luciferase | purified P. pyralis luciferase, luminescence, biochemical | Potency, µM (titrated, usually from 115 µM), hits mostly inhibitors | P08659 | AID 1347043 | 76,000 tested, 2.5% active; also: nearly all actives have a fitted effect of over 65% in size
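Luminescence read by CCD imager after adding enzyme (10nM final) to wells holding compound, titrated in qHTS. Substrates 10uM each D-luciferin and ATP; buffer 50mM Tris acetate pH 7.5, 10mM Mg acetate, Tween-20, BSA.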
HEK293 tox: cytotoxic compounds in HEK 293 cells | HEK 293 viability, ATP luminescence (CellTiter-Glo), 48-72 h | Potency, µM (series often up to 115 µM), usual class: inhibitors | 94,000 tested, 6.6% active | AID 1345083; also: nearly all actives have a fitted effect of over 60% in size
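Cytotoxicity was scored by loss of ATP-coupled luminescence (CellTiter-Glo) in HEK 293 cells. Compound treatment ran 48 or 72 hr at 37 degree Celsius, 5% CO2, 95% humidity.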
GPT2 inh: inhibitors of human GPT2 alanine aminotransferase; Potency, µM (series often up to 57.7 µM), hits mostly inhibitors; AID 1671188; Recombinant GPT2, coupled pyruvate oxidase/HRP Amplex Red fluorescence; 100,000 tested, 0.25% active; Q8TD30; also: nearly all actives have a fitted effect of over 60% in size
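Fluorescence read-out: pyruvate from GPT2 turnover coupled to pyruvate oxidase, HRP and Amplex Red (0.2mM ThPP, 0.2U/mL PO and HRP, 50uM Amplex final). Substrates 250uM a-KG, 2mM L-alanine; enzyme 10ng/uL; 30 min RT.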
A number is an active result; . = inactive; ? = inconclusive; / = no result given; [ ] = dose if it differs, or a comment. Only some compounds are listed: those with a hit (about 10% of all), similar ones and a draw of the others. Unless noted, calls follow the shape of the dose curve; as a rule, active = well fitted curve in the direction sought with a large enough effect; inconclusive = small, poorly fitted or top-dose-only effect, or another doubt; inactive = no such curve, though single readings can be large; an effect the other way counts as inactive or inconclusive.

SMILES	hNpr1 antagonist	3T3 cytotox	Luciferase inh	HEK293 tox	GPT2 inh
O=C1NC(=NC2CCCC2)C2(CCN(Cc3cccnc3)CC2)N1c1cc(F)cc(F)c1	/	32µM	/	.	.
O=C(NCCCc1ccccc1)c1n[nH]c2c1CN(C(=O)c1ccccc1Cl)CC2	.	?	?	?	.
O=c1c2nc(-c3cccc(O)c3)ccc2ncn1C1CC1	.	63.1µM	?	.	.
Cn1nc(C2CCCN2)c2c(C(=O)NC3CC3)cc(C3CC3)nc21 (stereo unspecified)	/	.	/	.	.
COC(=O)C[C@H]1c2cccnc2C(=O)N(C)[C@@H]1C(=O)NCCc1ccccc1	/	?	/	?	.
CN1c2cc(C(=O)Nc3cccc(Br)c3)ccc2C(=O)N2CCCCCC21 (stereo unspecified)	.	?	?	?	.
COc1cccc(NC(=O)C2(C)CCc3cnc(N4CCOCC4)nc32)c1 (stereo unspecified)	.	?	.	?	.
Cc1ccc([S+](=O)([O-])NC2CCCN(Cc3ccc(-c4cncnc4)cc3)C2)cc1 (stereo unspecified)	/	?	/	?	.
C#CCNC(=O)C1CCCN1c1nc2ncccc2o1 (stereo unspecified)	.	.	.	.	.
CN(C)c1nccnc1OC1CCN(C(=O)c2ccccc2Br)C1 (stereo unspecified)	.	.	?	.	.
c1cncc(Nc2cc3c(cn2)CN(CC2CCOCC2)CCN3)c1	.	?	?	.	.
CC(=O)NC1(C)CCN(Cc2cccc(Nc3cccc(Cl)c3)c2)C1 (stereo unspecified)	?	45µM	?	71µM	.
COc1ccc(Nc2cnc3ccc(-c4ccccc4OC)nn23)cc1	.	?	?	79µM	.
O=C(c1ccc(Cl)nc1)N1CCC2(CC1)CCN(Cc1cccs1)c1ccccc1O2	?	?	.	25.1µM	.
O=C(NC1CCN(c2cc(-c3ccc(Cl)cc3)[nH]n2)C1)c1ccccc1 (stereo unspecified)	.	?	.	?	?
CN1C2CCC1CC(OC(=O)[C@H](CO)c1ccccc1)C2 (stereo partly specified)	/	/	/	/	.
COc1ccc(CN2CC3(Cc4ccccc4C(=O)N3)C2)cc1	/	?	/	?	.
Cc1ccc(C2Cn3nnc(C(=O)N4CCC(C(=O)Nc5ccc(F)c(F)c5)CC4)c3CO2)cc1 (stereo unspecified)	.	.	40µM	?	.
COc1ccccc1Cn1c(=O)c(C(=O)N2CCN(C(=O)c3ccccc3)CC2)nc2cccnc21	/	.	/	.	.
COC(=O)c1ccc2nc(C[C@@H]3C[C@@H](C(C)C)[C@H](CNCc4ccc(OC)cc4O)C=C3C)[nH]c2c1	.	25.1µM	.	20µM	.
O=C(NC1CCCN(c2ccnc3ccnn23)C1)c1cccc(Cl)c1 (stereo unspecified)	/	?	/	?	.
CC(C)Oc1cccc2c1c(NC(=O)C1CCCO1)nn2Cc1ccccc1 (stereo unspecified)	.	?	.	44.7µM	.[11.5 µM]
COc1ccc(CNC(=O)c2cc3c(N4CCCC4)nc(C)cn3n2)c(OC)c1	.	.	.	.	.
COCCOC1CN(C2CCN(Cc3ccc(C)o3)CC2)C12CCCCC2 (stereo unspecified)	.	.	.	.	.
CCS(=O)(=O)N1CCCCCCNC(=O)[C@@H]2C[C@@H](C(=O)NCCc3c[nH]c4ccccc34)C[C@@H]21	.	.	.	35µM	.
SMILES	hNpr1 antagonist	3T3 cytotox	Luciferase inh	HEK293 tox	GPT2 inh
O=C(c1cccc(Cl)c1)N1CCc2nc(-c3ccccc3)nc(-c3ccc(Cl)cc3)c2C1	.	?	.	28µM	.
O=C(NC1CC1)c1cc(C2CC2)nc2c1c(C1CCCN1)nn2-c1ccccc1 (stereo unspecified)	/	31.6µM	/	79.4µM	.
CC(C)CN1C[C@H](COCc2ccccc2)Oc2ccncc2[S+]1(=O)[O-]	/	?	/	?	.
Cc1noc(C)c1-c1cc2c(cc(C)n2C)c(-c2cccc(CO)c2)n1	.	45µM	.	?	?
CCc1nc2c(c(-c3ccc(O)cc3)n1)CCN(Cc1cccc(C(F)(F)F)c1)CC2	?	40µM	.	45µM	.
CN(C)c1cccc(Nc2cc3c(cn2)CN(Cc2ccccc2)CCN3)c1	?	45µM	22µM	28µM	.
COc1ccc(-c2cc(C[C@@H]3CC[C@H](O)[C@@H](CNC(=O)Nc4ccccc4OC)O3)no2)cc1	.	?	.	?	.
Cc1cc(CNC(=O)Cc2ccc(-n3cnnn3)cc2)c2[nH]c(C)c(C)c2c1	.	20µM	.	?	.
CCCc1nc(NCc2c(F)ccc(OC)c2F)c2cnn(C)c2n1	?	?	.	?	.
COc1ccc(Nc2ccnc(N3CCN(C(=O)c4ccc(Cl)cc4)CC3)n2)cc1	/	.	/	17.8µM	.
O=C(NCC1CN(CC2CC2)CC12CN(c1ccccc1)C2)Nc1ccccc1 (stereo unspecified)	.	100µM	.	?	.
COc1ccccc1-c1cccc(CN2CCC(N[S+](=O)([O-])c3c(C)noc3C)CC2)c1	/	35µM	/	35µM	.
CO[C@H]1C(=O)N(C2CCN(C(=O)Nc3ccc4c(c3)OCCO4)CC2)[C@H]1c1ccncc1	/	.	/	.	.
O[C@H]1CN[C@H](c2nc(-c3ccc(OC(F)(F)F)cc3)no2)C1	.	.	32µM	?	.
Cc1ccc(Nc2ccnc(N3CCC(NC(=O)c4ccc(C(F)(F)F)cc4)CC3)n2)cc1	/	13µM	/	?	.
O=C(NCC1CCN(c2cc(-c3ccc(F)cc3)[nH]n2)CC1)c1n[nH]c2c1CCCC2	?	35.5µM	?	39.8µM	?
CCOc1ccc(CN2CCN(C/C=C/c3ccccc3OC)CC2CCO)cc1 (stereo unspecified)	.	?	.	20µM	.
COc1cccc(Nc2ccc3c(n2)C(C)(C(=O)NC2CCC2)CN(C)C3)c1 (stereo unspecified)	.	?	.	?	.
O=C(c1ccc(C2CCNC2)cc1)N(Cc1ccccc1)CC1CCC1 (stereo unspecified)	.	?	.	25.1µM	.
CC[C@@H](C)[C@H]1C(=O)O[C@H](C(C)C)C(=O)N(C)[C@@H](C(C)C)C(=O)O[C@H](C(C)C)C(=O)N(C)[C@@H](C(C)C)C(=O)O[C@H](CC(C)C)C(=O)N1C	/	/	/	/	.
Cc1cc(C)cc(-c2ccc(CN3CCCC(NC(=O)c4ccncc4)C3)cc2)c1 (stereo unspecified)	/	25µM	/	28µM	.
CC1CCC2(CC1)NC(=O)N(CC(=O)Nc1ccc(C(C)C)cc1)C2=O (stereo unspecified)	.	?	.	28µM	.
Cc1ccc(C2Cn3cnc(C(=O)N4CCC(C(=O)NCc5ccccc5Cl)CC4)c3CO2)cc1 (stereo unspecified)	.	.	35.5µM	?	.
O=C(NCCNC(=O)C1CC1)c1ccc(-c2cccc(C(F)(F)F)c2)cc1	/	.	/	?	/
CCOc1ccccc1C(=O)NC1CCCN(c2cc(-c3ccc(F)cc3)[nH]n2)C1 (stereo unspecified)	.	32µM	.	40µM	.
O=C(NCC(F)(F)F)C1CCN(c2ccnc3ccnn23)CC1	/	?	/	?	.
c1ccc(CN2CCC[C@H]2c2nc(-c3ccnc(N4CCOCC4)c3)no2)cc1	.	?	.	89.1µM	.
